# MEKK3 PB1 HTS: modulators of MEKK3-MEK5 PB1 binding, primary screen, biochemical, wildtype MEKK3, multiplex bead flow cytometry, Alexa488-MEK5; 290,000 tested, 1.4% active; binding response (% of control), % at 10 µM; Mitogen-activated protein kinase kinase kinase 3 (Homo sapiens), Q99759; AID 1529, 2009; bead-based flow cytometry, Alexa488-MEK5 binding to MEKK3; actives lie on both sides; 0 = blocked by unlabeled MEK5, 100 = vehicle;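 active = binding response more than 3 SD above or below the average of its plate-row segment, actives on both sides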;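 note: Alexa488 bead fluorescence after subtracting the streptavidin-only scavenger bead signal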
# MEKK2mut PB1 HTS: MEK5 binding signal on mutant MEKK2 PB1, primary screen, biochemical, multiplex bead flow cytometry, Alexa488-MEK5; Alexa488-MEK5 binding to MEKK2 mutant; percent response, % at 10 µM; 290,000 tested, 0.35% active; in the data active = percent response above about 24%, passing the limit was not always enough
# UBC13 inh: UBC13 polyubiquitin chain formation inhibitors, primary screen, biochemical, TR-FRET, uHTS. AID 485273, 2010. 330,000 tested, 0.47% active. Ubiquitin-conjugating enzyme E2 N (Homo sapiens), P61088. inhibition, % at 20 µM; in the data active = inhibition above about 45%, passing the limit was not always enough
# ATG4B inh: ATG4B protease inhibitors, primary screen, biochemical, fluorescence, uHTS; inhibition, % at 8.33 µM; Cysteine protease ATG4B (Homo sapiens), Q9Y4P1; ATG4B cleavage of LC3-PLA2, NBD-HPC fluorescence, 1 h; 340,000 tested, 0.51% active; in the data active = inhibition above about 40%
# MEKK2 WT-MEK5: modulators of MEK5 binding to wildtype MEKK2, primary screen, biochemical, multiplex bead flow cytometry, Alexa488-MEK5; Mitogen-activated protein kinase kinase kinase 2 (Homo sapiens), Q9Y2U5; Alexa488-MEK5 binding to MEKK2 WT; actives lie on both sides; binding response (% of control), % at 10 µM; 290,000 tested, 1.1% active; AID 1531, 2009; in the data active = binding response below about 67% or above about 130%
# PREPL inhibitor: PREPL enzyme inhibitors, primary screen, biochemical, fluorescence polarization | 320,000 tested, 0.68% active | inhibition, % at 5.96 µM | AID 2751, 2010 | recombinant PREPL, fluorescence polarization activity-based probe; in the data active = inhibition above about 43%;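 note: 0% = enzyme with DMSO and 100% = wells lacking enzyme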
# MEKK2wt confirm: modulators of MEK5 binding to wildtype MEKK2, confirmation, biochemical, single concentration, multiplex bead flow cytometry | shares compounds with MEKK3 PB1 HTS | Alexa488-MEK5 binding to MEKK2 WT; actives lie on both sides | binding response (% of control), % at 10 µM | 5,900 tested, 2.4% active | AID 1892, 2009; in the data active = binding response below about 16% or above about 210%; inactive = in between
# MEKK2mut confirm: mutant MEKK2 PB1-MEK5 binding signal retest – biochemical, single concentration, multiplex bead flow cytometry, confirmation; AID 1893, 2009; 5,900 tested, 2% active; percent response, % at 10 µM; shares compounds with MEKK3 PB1 HTS; Alexa488-MEK5 binding to MEKK2 mutant; in the data active = percent response mostly above about 71%, no sharp cut-off; inactive = mostly below about 38%;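 note: higher means compound restores mutant binding toward wildtype level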
# MEKK3-MEK5 inh: MEKK3 wild-type PB1 binding to MEK5, inhibitors, confirmation, biochemical, bead multiplex flow cytometry, single concentration, wildtype; binding response (% of control), % at 10 µM; Alexa488-MEK5 binding to MEKK3; stronger effect = lower value; 5,900 tested, 1.8% active; shares compounds with MEKK3 PB1 HTS;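 active = binding response below 72% of control, or above a set upper limit, though filed actives all read lower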;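 note: 100% = DMSO only wells and 0% = binding blocked by excess unlabeled MEK5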
# Active calls of the source: *; . = no result shown; [ ] = another dose, or the depositor's remark. In the library only some 3.1% were active in any assay of this set; here they are far more common.
SMILES,MEKK3 PB1 HTS,MEKK2mut PB1 HTS,UBC13 inh,ATG4B inh,MEKK2 WT-MEK5,PREPL inhibitor,MEKK2wt confirm,MEKK2mut confirm,MEKK3-MEK5 inh
CCCCN1C(=O)Cc2c1nc(N)c1c(N)nc(N(CCC)CCC)c(C#N)c21,.,.,.,-11,.,17,.,.,.
Cc1cccc(NC(=O)CC2CCC2)c1,2.0*[inhibitor],-26,4,12,-1.0*[inhibitor],1,106,4,102
NCC12CC3CC(C1)CC(c1ccc(Br)cc1)(C3)C2,110,21,40,3,153*,-121,133,22,101
COc1cc(/C=N/NC(=O)c2cc3ccccc3cc2O)ccc1OCCN1CCCCC1,110,43,23,-2,229*,31,207*,82*,107
O=CN1CCN(S(=O)(=O)c2ccc(S(=O)(=O)NC3CCCCC3)cc2)CC1,101,-6,-2,-3,98,-5,.,.,.
COCCCNC(=S)Nc1ccc(C)cc1,97,-1,-6,1,98,-3,.,.,.
CCc1ccc2c(c1)c1nnc(NN)nc1n2CC,164*,2,-5,2,118,24,94,-2,93
Cc1cccnc1NC(=O)CCNC(=O)c1ccccc1Cl,101,5,3,-4,100,21,.,.,.
O=C1C=C(c2cc(F)ccc2F)C[C@@H](c2ccc(F)cc2)C1,.,.,-8,3,.,-3,.,.,.
CC(C)CC(N=Cc1c(O)c2ccccc2oc1=O)C(=O)O (stereo not given),73*[inhibitor],-2,15,-8,93,3,100,0,104
CCOC(=O)c1cnc2c(ccc3ccccc32)c1N,93,-1,-7,4,99,3,.,.,.
COc1ccccc1NS(=O)(=O)c1cccc(C(=O)NNC(=O)C(C)NC(=O)c2ccco2)c1 (stereo not given),.,.,10,-45,.,4,.,.,.
CCn1cc(Br)c(C(=O)NCc2ccco2)n1,43*[inhibitor],-25,-9,-7,65,12,101,-3,101
CCC(C)NC(=O)C(=O)NCc1ccncc1 (stereo not given),81*[inhibitor],-6,-4,0,86,2,82,-15,93
CC(C(=O)OCC(=O)Nc1ccc(S(N)(=O)=O)cc1)N1C(=O)c2ccccc2C1=O (stereo not given),.,.,2,2,.,4,.,.,.
COc1ccc(-c2nsc3c(N4CCCC4)ncnc23)cc1,-1.0*[inhibitor],-15,7,-8,-2.0*[inhibitor],-6,98,-2,98
CC1(C)CC(=O)C(C(O)c2cccc([N+](=O)[O-])c2)C(C)(C)N1 (stereo not given),112,25*,-1,-6,111,10,107,6,104
CCOC(=O)C1CCN(S(=O)(=O)c2ccc(OC)c(Cl)c2Cl)CC1,82*[inhibitor],-5,9,-11,88,5,103,2,102
Cc1cc(Cl)c2oc(C(=O)N3CCN(c4ccncc4)CC3)c(C)c2c1,106,25*,16,7,147*,5,153,30,111

# Bioassay records from PubChem.
